Measurements as given in PubChem BioAssay (NCI).
The panel holds about 79,000 compounds, 15% with a hit somewhere; the sample as a whole holds those more often. Values without a mark were called inactive. Calls of active or inactive are those of the source. No stated cut-off is given here; in the data, active means growth inhibition above about 70%; inactive means the rest.

Experiments:
[1] = NCI Yeast Anticancer Drug Screen. Data for the rad50 strain (AID 155);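 further: 0% = growth of vehicle-only cultures of the same strain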; conditions: S. cerevisiae rad50 strain growth inhibition; at 50.0 µM; active compounds read high
Summary of the method: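 Yeast carrying a defined DNA repair defect were exposed to test compounds, and growth was compared with vehicle-treated controls to give percent inhibition.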

[2] = NCI Yeast Anticancer Drug Screen. Data for the mec2-1 strain (AID 157); conditions: S. cerevisiae mec2-1 strain, at 50.0 µM, active compounds read high
Summary of the method: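 Each compound was tested on mec2-1 yeast, a strain altered in DNA damage repair or cell cycle control. Growth inhibition is reported relative to vehicle.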

[3] = NCI Yeast Anticancer Drug Screen. Data for the sgs1 mgt1 strain (AID 161);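 further: 0% = growth of cultures given vehicle only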; conditions: S. cerevisiae sgs1 mgt1 strain, at 50.0 µM, active compounds read high
Summary of the method: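 Genetically altered yeast, compound exposure, growth inhibition relative to vehicle.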

[4] = NCI Yeast Anticancer Drug Screen. Data for the cln2 rad14 strain (AID 165);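 further: 0% = growth equal to vehicle treated cultures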; conditions: S. cerevisiae cln2 rad14 strain, at 50.0 µM, active compounds read high
Summary of the method: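 Test compounds were added to cln2 rad14 yeast cultures; inhibition of growth was then determined by comparison with vehicle treatment.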

[5] = NCI Yeast Anticancer Drug Screen. Data for the bub3 strain (AID 167); conditions: S. cerevisiae bub3 mutant strain, at 50.0 µM, active compounds read high
Summary of the method: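 Compounds were applied to a genetically altered yeast strain carrying a cell-cycle control defect. Growth inhibition was scored against vehicle-treated controls.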

[6] = NCI Yeast Anticancer Drug Screen. Data for the mlh1 rad18 strain (AID 175); conditions: S. cerevisiae mlh1 rad18 strain growth inhibition; at 50.0 µM; active compounds read high
Summary of the method: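 Inhibition values reflect reduced growth of mutant yeast versus vehicle-treated controls following compound exposure; the mutations affect DNA damage repair.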

Row | SMILES | growth inhibition [1] | growth inhibition [2] | growth inhibition [3] | growth inhibition [4] | growth inhibition [5] | growth inhibition [6]
1 | CCOC(=O)c1c2c(c(-c3ccccc3)n1C)C(=O)C(C)=C(C)C2=O | -10.8% | -2.4% | -10.2% | -28.9% | 1.05% | -6.65%
2 | COC(=O)CC1=NNC(=O)C1 | -11.7% | -15.1% | -14% | -18.1% | -7.35% | -19.8%
3 | COC(=O)c1nc(N)nc(C(=O)OC)c1C(=O)c1cccs1 | -2.55% | -9.05% | -28.9% | -24.8% | -43% | -20.9%
4 | CSCCNC(=O)CS(=O)(=O)c1ccc(C)cc1 | 3.35% | -11.4% | 5.25% | 20.2% | 7.95% | 17.4%
5 | CN(C)c1ccc2oc3ccccc3c2c1 | -4.5% | -4.5% | -21.4% | -23.9% | 5.35% | -26.4%
6 | COC(=O)CC1CSCC1=O (stereo unspecified) | 7.5% | 22.1% | 5.95% | -12.5% | 12.6% | 11.2%
7 | Cc1ccc(-c2ccc(C)cc2)cc1 | -31.2% | -38% | -22.2% | -11.1% | -36.9% | -11.1%
8 | COc1cc([N+](=O)[O-])ccc1NC(=O)C(Br)C(Br)C(=O)O (stereo unspecified) | -6.6% | 5.15% | -12.5% | -28.1% | -0.35% | 16.4%
9 | COc1ccc(OC(C)C(=O)O)cc1 (stereo unspecified) | 13.2% | 10.5% | 3.5% | -31.5% | 13.3% | 6.25%
10 | NCCCCC(N)C(=O)NC1C(CO)OC(n2cnc3c(N)ncnc32)C1O (stereo unspecified) | 31.9% | 13.2% | 7.55% | 14.3% | 5.75% | 30.1%
11 | CCOC(=O)C/C(C)=N/NS(=O)(=O)c1ccc(NC(C)=O)cc1 | -7.6% | -19.6% | 8.25% | -9.3% | -27.3% | -24.8%
12 | CN(C)CCNC(=O)CN | 0.15% | -12.2% | 4.1% | -0.6% | 5.9% | 2.75%
13 | CC1=CC(=O)c2c(C=O)c(O)c(O)c(C(C)C)c2C1=O | 91% (active) | 93.4% (active) | 91.8% (active) | 91.1% (active) | 91.2% (active) | 90.8% (active)
14 | O=C(OCc1ccccc1)c1ccc(Cl)cc1 | 22.9% | 5.7% | 20.6% | 15.2% | -1.65% | 4.4%
15 | Cc1c2ccccc2nc(CSCCO)[n+]1[O-] | -10.8% | -22.1% | -7.95% | -2.1% | 5.5% | -16.2%
16 | NC(=S)N/N=C/C=C/c1ccco1 | 8.9% | 0.25% | 30.6% | -41.5% | 20.3% | 52%
17 | N#C/C(=N\NC(=O)c1ccncc1)c1ccc(Cl)cc1 | -3% | 3.6% | 3.75% | -30.2% | -9.75% | 4.65%
18 | O=C1CN(C(=O)Nc2ccccc2)c2ccccc2N1 | 26.6% | -25.5% | -8.3% | 4.55% | 7% | -5.5%
19 | O=C1NC(N2CCCC(CO)C2)=N/C1=C\c1ccc(O)cc1 (stereo unspecified) | 13.1% | 2.05% | -15.3% | 33.4% | -9.6% | -31.6%
20 | CCC(c1cccc(OC)c1)C(C(=O)O)c1ccc(OC)cc1 (stereo unspecified) | 5% | 17.5% | 12.6% | 7.15% | 7.35% | 27.2%
21 | O=c1[nH]cnc2oc(-c3ccccc3)nc12 | -0.3% | -0.7% | -6.35% | -41.2% | -15.8% | 4.75%

Row | SMILES | growth inhibition [1] | growth inhibition [2] | growth inhibition [3] | growth inhibition [4] | growth inhibition [5] | growth inhibition [6]
22 | CCCCn1c(=O)cc(C(=O)O)c2ccccc21 | 1.7% | -12.7% | -0.5% | -9.25% | -7.9% | 0.05%
23 | NC(=O)c1cn(Cc2ccccc2)c(=O)n1Cc1ccccc1 | 9.75% | 18.2% | -3.2% | 9.45% | 23.8% | 11.7%
24 | CC(C)C(NC(=O)C1CSC(C)(C)N1C=O)C(=O)O (stereo unspecified) | -1.6% | -0.1% | -3.3% | -8.35% | 6.55% | 2.25%
25 | CCOc1ccccc1N1C(=O)CSC1=S | 15.2% | 14.2% | 51.2% | -14% | 48.9% | 30.2%
26 | COCN1COCN(C)C1=O | 8.5% | 7.3% | -1.55% | 11.6% | 23.9% | 9.1%
27 | O=C(N/N=C/c1ccc(O)cc1)C1CCCO1 (stereo unspecified) | 2.9% | 26.5% | -1.35% | -64.2% | 2.95% | -9.45%
28 | COC(=O)c1cc([N+](=O)[O-])c(Br)s1 | 99.3% (active) | 99.6% (active) | 99.6% (active) | 99.5% (active) | 99.3% (active) | 99.3% (active)
29 | Cc1cc(=O)c2c(Br)ccc(Br)c2[nH]1 | 3.5% | -16.1% | -1.1% | 3.4% | 7.3% | -13.8%
30 | Cc1ccccc1NC(=O)CSC#N | 10.2% | 7.35% | 1.7% | 20.1% | -12.6% | 8.75%
31 | CCCCCCCCCCCCCCCCSc1ccc2ccccc2c1 | 37.9% | -13.8% | 41.3% | -7.5% | -3.45% | 0.2%
32 | c1ccc2c(c1)CCCC(N1CCOCC1)C2 (stereo unspecified) | 2.3% | 2.7% | 16.9% | 11.1% | -24.3% | 15.9%
33 | CC(C)(C)[Si](C)(C)OC1C(=O)C[C@H]2CCCC[C@@H]12 (stereo partly specified) | -6.75% | 0.85% | -1.75% | 17.1% | 10.2% | 22.3%
34 | CC(C)=CCCC(=O)C(c1nc2n(c1O)C(=N)N=N2)c1nc2n(c1O)C(=N)N=N2 (stereo unspecified) | 12.1% | 7.65% | 2.1% | 7.9% | 5.55% | 20.6%
35 | Cc1ccc(NC(=S)N(C)C)cc1 | 14.5% | 15.9% | -10.6% | -71.8% | 22.4% | -23.9%
36 | CCCCCCCCCCCCSC(=O)CCC(=O)O | -49.5% | -11.9% | 13.8% | -29.9% | 1.85% | 10.1%
37 | COC(=O)C(CCc1ccccc1[N+](=O)[O-])C(=O)OC | 38.6% | 10.8% | 11.7% | -4.45% | 43% | 34.1%
38 | COc1ccc2nc(N(C)C)cc(N(C)C)c2c1 | -10.6% | 5.6% | -2.4% | -34.8% | 4.6% | -5%
39 | CC1CCCCC(=O)N1 (stereo unspecified) | 11.6% | 13.4% | 27.7% | 5.1% | 18.6% | -1.35%
40 | COC1/C=C\OC2(C)Oc3c(C)c(O)c4c(O)c(c(/C=N\NC(=O)CC(=O)N/N=C/c5c6c(O)c7c(O)c(C)c8c(c7c5O)C(=O)C(C)(O/C=C/C(OC)C(C)C(OC(C)=O)C(C)C(O)C(C)C(O)C(C)/C=C/C=C(C)C(=O)N6)O8)c(O)c4c3C2=O)NC(=O)/C(C)=C\C=C/C(C)C(O)C(C)C(O)C(C)C(OC(C)=O)C1C (stereo unspecified) | -4.5% | 6.3% | -2.2% | -5.4% | 6.75% | -16.4%
41 | CCCCOC(=O)CC1CCCCC1 | -15.3% | -8.95% | -30.8% | -6.1% | -5.6% | -10.2%
